These results are taken from the OligoGym collection.
Further: reference of the scale not given here.

One assay addresses USO1. Description: pooled miR-30 sensor sort-seq; sequence = guide strand. The settings on record: shRNA.
In the case of TATATTATATAGTATGTCCAAA, the sensor-assay potency score (higher = more potent) was -1.01.
With TACACGAACAAGCTGTAGCATT, the sensor-assay potency score (higher = more potent) was -0.757.
As to TTATAGTCTCGGTCTCTCCTTG, the sensor-assay potency score (higher = more potent) was determined as 0.0783.

Another assay deals with USP2. The description is as above. The settings on record: shRNA.
With TTTTGCAAACTCTTCCACGAGG, the sensor-assay potency score (higher = more potent) was -0.596.
Still for that read-out and setting: the figure for TAGTTTTGCAAACTCTTCCACG is -0.662; for TAGGTCTCAGTGTCACTCGGTT it is -0.44.
With TGAAAGTGTGCCATTCTCCTGT, the sensor-assay potency score (higher = more potent) is 0.787.
Same read-out and setting: the figure for TTAGGTCTCAGTGTCACTCGGT is 0.557; for TTGGTGAAGAGCCTCATGCAGT it is -0.823.
TATTTTCTCCACATCTGTCGGC: the sensor-assay potency score (higher = more potent) is 0.643.
The sequence TAGAACAGTAACCACAATCTGT had a sensor-assay potency score (higher = more potent) of -0.00783.
Consider TTCTCCACATCTGTCGGCCTTT, for which the sensor-assay potency score (higher = more potent) was -0.4.
Sequence ATTGAGTTCATGAAGCACGTGT displayed a sensor-assay potency score (higher = more potent) of 0.753.
For TAGATATTTTCTCCACATCTGT, the sensor-assay potency score (higher = more potent) is -1.14.

In another assay the target is USP43. The assay is described as above. The conditions noted are these: shRNA.
Consider TTGCACAAAGCTTTGACCTAGA, for which the sensor-assay potency score (higher = more potent) stood at 0.359.
On the same count and under the same terms, under TTTCCTTGAGTTTCCTTGCTGT stands 0.819; under TACTCCACCAACTCGACGGAGG, -1.32.
Same read-out and setting: under TTGCTGAGGATAGACTGCTGGA stands -0.504; under TGTAGAACTGAAAACATTCATC, -0.712.
Still for that read-out and setting: the figure for TTGCTGTGTTTGGACCATCTGA is -0.995; for TTTGCACAAAGCTTTGACCTAG it is 0.51; for TAGAACAGGATATAAGCCCCTC it is -0.232.
TAGCACCTTGCTCTCACTGTGG registered a sensor-assay potency score (higher = more potent) of -0.424.
In the case of TAGGTAGGGACACACACAGGAA, the sensor-assay potency score (higher = more potent) was -1.19.
With TTCGGAGACAAATAGCTGCAGG, the sensor-assay potency score (higher = more potent) is -0.652.
Take TCGTACAGGAAGTCCAGCGGGT: the sensor-assay potency score (higher = more potent) was -0.327.

The next assay addresses USP44. The description is as above. The settings on record: shRNA.
As to TTGCAGTGTACCCAGAACCCTC, the sensor-assay potency score (higher = more potent) is -1.01.
The sequence TAACTTGATACTCCAATTCCTG returned a sensor-assay potency score (higher = more potent) of -1.33.
TACAACATTCAGAACTTGTTTG: the sensor-assay potency score (higher = more potent) is -0.39.
TATCTTTTGCTGGTGATGCTGG had a sensor-assay potency score (higher = more potent) of -0.299.
With TATAAAACAAGATATAAGCTTG, the sensor-assay potency score (higher = more potent) was -0.0233.
As for TTGATCTTCACTTTGAAGCAGA, the sensor-assay potency score (higher = more potent) was -0.107.
Still for that read-out and setting: the figure for TTTGATATACTACTGTATCTGT is 0.327.
Same read-out and setting: the figure for TACGCTTTGAGTTACACTGGTC is 0.148; for TTGATTTGTTGTCACATGCAAG it is -1.1; for TTGCACAAGTTCATCATCCGAG it is 0.487.
As for TATCATTCAGAACATAATCATC, the sensor-assay potency score (higher = more potent) is -1.41.
For the sequence TTGCAGTCCACACAGTGCCATT, the sensor-assay potency score (higher = more potent) was -1.55.
